Screens: PubChem, National Center for Advancing Translational Sciences (NCATS)
Compounds with a hit are over-represented: about 7.9% of the library has one in this group of screens.
KB-V1 MDR tox: KB-V1 MDR subline cytotoxicity; KB-V1 MDR cells viability, CellTiter-Glo, 72 h; Potency, µM (series often up to 46.1 µM), actives largely listed as cytotoxic; actives 3.4% (n = 400,000); AID 1347076; note: nearly all actives have a fitted effect of over 60% in size
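Cells of the MDR subline KB-V1 are plated, dosed with compound at multiple concentrations, and incubated 72 h at 37 degrees C; CellTiter-Glo is then added and luminescence read after 10 min.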
SW480 rereplic: inducers of DNA re-replication in SW480 colon cancer cells; actives 1.8% (n = 340,000); Potency, µM (titrated, usually from 46.1 µM), actives largely listed as activators; SW480 DNA re-replication, Hoechst DNA content imaging, 48 h; note: nearly all actives have a fitted effect of over 55% in size
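First, 250 cells per well were seeded. Next, compound or vehicle (23 nL) was pinned in, plates sat 48 hr at 37 C. Finally Hoechst was added for 40 min before fluorescence scanning.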
KB-3-1 cytotox: KB-3-1 parental cell cytotoxicity. KB-3-1 viability, CellTiter-Glo ATP luminescence, 72 h. Potency, µM (titrated, usually from 46.1 µM), hits mostly cytotoxic. actives 1.4% (n = 400,000); note: nearly all actives have a fitted effect of over 60% in size
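Screening of KB-3-1 cells (DMEM, 10% FBS, phenol-red free) ran from lowest to highest compound concentration; after 72 h at 37 °C viability was read luminescently and curves fitted.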
HT1080 IDH1KD tx: toxicity to HT-1080 IDH1 knockdown cells (counter line); HT-1080 IDH1 knockdown viability, ATP luminescence, 48 h; Potency, µM (doses to about 46.1 µM), most hits filed as cytotoxic; actives 2% (n = 360,000)
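After a 2 h attachment period, IDH1KD HT-1080 cells took pin-transferred compound for 48 h at 37 °C; ATP-based luminescence after 10 min room-temperature reagent incubation reported viability.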
HT1080NT lethal: kills 2HG-producing HT-1080-NT fibrosarcoma cells; HT-1080-NT fibrosarcoma viability, CellTiter-Glo ATP luminescence, 48 h; Potency, µM (top dose mostly 46.1 µM), actives largely listed as cytotoxic; actives 1.6% (n = 360,000); AID 686970;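 note: NT is the 2HG producing partner of a matched IDH1 knockdown line; nearly all actives have a fitted effect of over 55% in size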
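Viability of the 2HG-overproducing fibrosarcoma line after 48 hours of compound exposure at 37 degrees C was determined by luminescence with CellTiter-Glo, and concentration-effect curves were then fitted and categorized.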
MCF10A rerep: DNA re-replication induction in MCF 10a cells; MCF 10A DNA re-replication, Hoechst nuclear intensity, 48 h; Potency, µM (series often up to 46.1 µM), actives largely listed as activators; actives 2.9% (n = 350,000); note: nearly all actives have a fitted effect of over 50% in size
Numbers stand for hits. Calls come from the whole dose curve; as a rule, active = well fitted curve in the direction sought with a large enough effect; inconclusive = small, poorly fitted or top-dose-only effect, or another doubt; inactive = no such curve, though single readings can be large; an effect the other way counts as inactive or inconclusive.

Screening Cc1ccc(S(=O)(=O)N2CCc3cc(C(=O)Nc4ccc(C(F)(F)F)cc4)ccc32)cc1 returned KB-V1 MDR tox inactive and KB-3-1 cytotox inactive.
For CCOc1ccc(-n2nc3ccc(N)cc3n2)cc1 the results were KB-V1 MDR tox inactive, SW480 rereplic inconclusive, KB-3-1 cytotox inactive, HT1080 IDH1KD tx inactive, HT1080NT lethal inactive and MCF10A rerep 18.4µM.
For Cn1c(=O)c2cc(NC(=O)NCc3ccccc3)ccc2n1C/C=C/c1ccccc1 the results were KB-V1 MDR tox inactive, KB-3-1 cytotox inconclusive, HT1080 IDH1KD tx 8.2µM and HT1080NT lethal 8.2µM.
`Cc1ccc2c(c1)c(=O)c(Br)c(C)n2Cc1ccccc1` gave KB-V1 MDR tox 18µM, SW480 rereplic inactive, KB-3-1 cytotox inconclusive, HT1080 IDH1KD tx inactive, HT1080NT lethal inactive and MCF10A rerep inconclusive.
`COc1ccc(NS(=O)(=O)c2ccc(C)c(C(=O)N(C)CCc3ccc(OC)c(OC)c3)c2)cc1` gave KB-V1 MDR tox inconclusive, SW480 rereplic inactive, KB-3-1 cytotox inactive, HT1080 IDH1KD tx inactive, HT1080NT lethal inactive and MCF10A rerep inactive.
For O=C(NCCc1ccccc1)C(=O)NCC1OCCN1S(=O)(=O)c1ccc2c(c1)OCCO2 (stereo unspecified) the results were KB-V1 MDR tox inactive, SW480 rereplic inconclusive, KB-3-1 cytotox inactive, HT1080 IDH1KD tx inactive, HT1080NT lethal inactive and MCF10A rerep inactive.
For Cc1ccccc1NS(=O)(=O)c1ccc2[nH]cc(C(=O)N(C)Cc3ccco3)c(=O)c2c1 the results were KB-V1 MDR tox inactive, SW480 rereplic inactive, KB-3-1 cytotox inactive, HT1080 IDH1KD tx inactive, HT1080NT lethal inactive and MCF10A rerep inactive.
Screening COc1cccc(CN(C)C(=O)c2cc(COc3ccc4ncccc4c3)on2)c1 returned KB-V1 MDR tox 4.1µM, SW480 rereplic inactive, KB-3-1 cytotox 4.1µM, HT1080 IDH1KD tx inactive, HT1080NT lethal inconclusive and MCF10A rerep inconclusive.
Screening CCOC(=O)C1CCN(Cc2ccc(Cl)c(Cl)c2)CC1 returned KB-V1 MDR tox inactive, SW480 rereplic inactive, KB-3-1 cytotox inactive, HT1080 IDH1KD tx inactive, HT1080NT lethal inactive and MCF10A rerep inconclusive.
O=c1cc(Nc2ccc3c(c2)OCO3)[nH]c(=O)n1-c1ccc(Br)cc1 was read as KB-V1 MDR tox inconclusive, SW480 rereplic inactive, KB-3-1 cytotox inactive, HT1080 IDH1KD tx 35.5µM, HT1080NT lethal inconclusive and MCF10A rerep inactive.
Cc1cc(COc2ccccc2OCc2cc(C)no2)on1 was read as KB-V1 MDR tox 12µM, SW480 rereplic inactive, KB-3-1 cytotox inactive, HT1080 IDH1KD tx inactive, HT1080NT lethal inactive and MCF10A rerep inactive.
Cc1cccc(CN2C(=O)N/C(=C/c3ccc(C)s3)C2=O)c1 was read as KB-V1 MDR tox 15µM, SW480 rereplic inconclusive, KB-3-1 cytotox 23µM, HT1080 IDH1KD tx inconclusive, HT1080NT lethal inactive and MCF10A rerep 7.3µM.
Screening Nc1nn(-c2ccccc2)c(N)c1N=Nc1ccccc1F returned KB-V1 MDR tox 4.61µM, SW480 rereplic 10.3µM, KB-3-1 cytotox inconclusive, HT1080 IDH1KD tx 5.8µM, HT1080NT lethal 8.2µM and MCF10A rerep 8.2µM.
Screening C[C@H]1CN([C@@H](C)CO)C(=O)Cc2cc(NC(=O)CCC(F)(F)F)ccc2O[C@H]1CN(C)C(=O)Nc1ccc(F)cc1 returned KB-V1 MDR tox inactive, SW480 rereplic inactive, KB-3-1 cytotox inactive, HT1080 IDH1KD tx inactive, HT1080NT lethal inactive and MCF10A rerep inactive.
`Cc1cc2nc(-c3ccc[nH]c3=O)[nH]c2cc1C` gave KB-V1 MDR tox inconclusive, SW480 rereplic inactive, KB-3-1 cytotox inactive, HT1080 IDH1KD tx 18µM, HT1080NT lethal 18µM and MCF10A rerep inactive.
`S=C(NCCc1ccccn1)Nc1ccc(Cl)c(Cl)c1` gave KB-V1 MDR tox 23µM, SW480 rereplic inactive, KB-3-1 cytotox inactive, HT1080 IDH1KD tx inactive, HT1080NT lethal inactive and MCF10A rerep inconclusive.
CCn1cc2nc(SCC(=O)Nc3ccc(OC)cc3OC)n(Cc3ccc(Cl)cc3)c(=O)c2n1 was read as KB-V1 MDR tox inactive and KB-3-1 cytotox inactive.
Screening O=C(CSc1nc2ccccc2c(=O)[nH]1)Nc1ccc([N+](=O)[O-])cc1 returned KB-V1 MDR tox inconclusive, SW480 rereplic inconclusive, KB-3-1 cytotox inconclusive, HT1080 IDH1KD tx 9.2µM, HT1080NT lethal inconclusive and MCF10A rerep inconclusive.
Screening Cc1ccc2[nH]c(=O)c(CN(Cc3cccs3)Cc3nnnn3Cc3ccco3)cc2c1 returned KB-V1 MDR tox inconclusive and KB-3-1 cytotox inactive.
N=C(N)SCCN was read as KB-V1 MDR tox inactive, SW480 rereplic inactive, KB-3-1 cytotox inactive, HT1080 IDH1KD tx inactive, HT1080NT lethal inactive and MCF10A rerep inactive.
For COc1ccc(NC(=O)CCCn2c(=O)c3sccc3n(Cc3ccc(C)cc3C)c2=O)cc1 the results were KB-V1 MDR tox 8.2µM, SW480 rereplic inactive, KB-3-1 cytotox inactive, HT1080 IDH1KD tx inactive, HT1080NT lethal inactive and MCF10A rerep inactive.
`Cc1ccc(S(=O)(=O)N2[C@@H](c3ccc4c(c3)OCO4)C(C(=O)O)=C[C@H]2CC2CCCC2)cc1` gave KB-V1 MDR tox inactive, SW480 rereplic inconclusive, KB-3-1 cytotox inactive, HT1080 IDH1KD tx inactive, HT1080NT lethal inactive and MCF10A rerep inactive.
`Cc1ccccc1CN1CCc2c(OCC(=O)N3CCCCC3)cccc2C1=O` gave KB-V1 MDR tox inconclusive, SW480 rereplic inactive, KB-3-1 cytotox inactive, HT1080 IDH1KD tx inactive, HT1080NT lethal inactive and MCF10A rerep inconclusive.
Screening Cc1ccc(OCC(=O)Nc2ccccc2C(N)=O)cc1 returned KB-V1 MDR tox inactive, SW480 rereplic inactive, KB-3-1 cytotox inactive, HT1080 IDH1KD tx inactive, HT1080NT lethal inactive and MCF10A rerep inactive.
O=C1CC(c2ccc(Br)cc2)c2c(ccc3ccccc23)N1 (stereo unspecified) was read as KB-V1 MDR tox inactive and KB-3-1 cytotox inactive.
For O=C(CSc1ccc(-c2ccco2)nn1)NCc1ccccc1Cl the results were KB-V1 MDR tox 21µM, SW480 rereplic inactive, KB-3-1 cytotox inactive, HT1080 IDH1KD tx inactive, HT1080NT lethal inactive and MCF10A rerep inactive.
For NC(=O)c1cnn2c(C(F)(F)F)cc(-c3ccc(F)cc3)nc12 the results were KB-V1 MDR tox 13µM, SW480 rereplic inactive, KB-3-1 cytotox inactive, HT1080 IDH1KD tx inactive, HT1080NT lethal inactive and MCF10A rerep inactive.
For CCCCn1c(Nc2ccccc2)nc2ccccc21 the results were KB-V1 MDR tox inactive, SW480 rereplic inactive, KB-3-1 cytotox inactive, HT1080 IDH1KD tx inactive, HT1080NT lethal inactive and MCF10A rerep inactive.
For CCOC(=O)C1(S(=O)(=O)c2ccc(Cl)cc2)CCN(Cc2ccc(C)cc2)CC1 the results were KB-V1 MDR tox 20.6µM, SW480 rereplic inactive, KB-3-1 cytotox inconclusive, HT1080 IDH1KD tx inconclusive, HT1080NT lethal inconclusive and MCF10A rerep inconclusive.
